# High-throughput results deposited in PubChem by several laboratories.
# PP1 inh: PP1-alpha phosphatase inhibitors, primary screen, counter-screen for PP5 inhibitor project, biochemical, fluorescence, OMFP substrate, single point; AID 2235, 2010; inhibition, % at 6.7 µM; Serine/threonine-protein phosphatase PP1-alpha catalytic subunit (Homo sapiens), P62136; hit rate 0.9% among 320,000; purified PP1alpha;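 active = inhibition above the mean inhibition of all tested compounds plus 3 SD, computed separately for each screening campaign, cut at about 15% in these data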
# Target sequence (P62136 whole entry, looked up): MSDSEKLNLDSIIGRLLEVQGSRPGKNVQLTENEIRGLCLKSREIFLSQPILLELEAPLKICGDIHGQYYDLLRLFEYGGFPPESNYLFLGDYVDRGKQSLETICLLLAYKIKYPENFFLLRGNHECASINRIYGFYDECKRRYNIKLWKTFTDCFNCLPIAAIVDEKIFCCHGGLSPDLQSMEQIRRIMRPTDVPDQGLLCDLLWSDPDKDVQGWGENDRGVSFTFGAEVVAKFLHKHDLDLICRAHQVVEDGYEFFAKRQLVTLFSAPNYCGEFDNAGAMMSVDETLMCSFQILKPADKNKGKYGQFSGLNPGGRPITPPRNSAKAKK
# Mdm2 MdmX PPI: inhibitors of human Mdm2-MdmX association, primary screen, cell-based, luminescence, split luciferase, SaOS-2, uHTS | Protein Mdm4 (Homo sapiens) + E3 ubiquitin-protein ligase Mdm2 (Homo sapiens), … | hit rate 3% among 330,000 | SaOS-2 split-luciferase Mdm2/MdmX complementation | inhibition, % at 8 µM;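 active = inhibition of at least 50% at 8 µM in the primary screen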
# Beta cell apopt: inhibitors of cytokine-induced beta cell apoptosis, primary screen, luminescence; INS-1E cytokine-induced death, ATP luminescence, 48 h; percent of positive-control rescue, neutral wells zero; protection from apoptosis, % (no concentration beside the values); hit rate 0.8% among 300,000; AID 435005, 2010;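 active = Every replicate reaches about 75%, or at least half do and their mean reaches it too, limit read from the data; inconclusive = At least half of replicates reach the limit but their mean does not; inactive = Under half of replicates reach the limit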;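 note: 0% = cytokine-treated negative control wells and 100% = positive control rescue; higher means more ATP so stronger rescue from cytokine killing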
# PP5 inh: PP5 phosphatase inhibitors, primary screen, biochemical, fluorescence; Serine/threonine-protein phosphatase 5 (Homo sapiens), P53041; purified PP5c, OMFP substrate fluorescence; inhibition, % at 6.7 µM; hit rate 0.18% among 320,000;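 active = inhibition above the campaign's mean inhibition across all tested compounds plus 3 SD, cut at about 9.5% in these data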;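 note: 0% = DMSO only and 100% = 100 µM cantharidin control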
# CSC inhib: cancer stem cell viability inhibitors, primary screen, luminescence | cancer stem cell-like cells viability | inhibition, % at 7.5 µM | hit rate 1.1% among 300,000 | AID 2717, 2010; in the data active = inhibition above about 75%; inconclusive = no clear call, values can overlap the other calls; tested in HMLE shEcad cells
# Calb FLC: C. albicans growth inhibition with fluconazole, primary screen, CaCi-2 strain, Alamar Blue fluorescence; C. albicans CaCi-2 (fluconazole-resistant clinical isolate) + fluconazole, 48 h; growth inhibition, % (no concentration beside the values); AID 1979, 2009; hit rate 0.57% among 300,000;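 active = growth inhibition above about 58% in most replicates, limit read from the data, passing the limit was not always enough; inconclusive = exactly half the replicates above a set limit; inactive = most replicates below a set limit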;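 note: all wells also contain fluconazole at 8 µg/ml as a sub-toxic cotreatment; 0% = median of DMSO wells and 100% = median of geldanamycin control wells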
# Mdm2 MdmX conf: Mdm2-MdmX complex disruptors, retested hits, confirmation, luminescence, single concentration | shares compounds with Mdm2 MdmX PPI | Mdm2-MdmX binding, luminescent assay | inhibition, % at 8 µM | hit rate 55% among 10,000; in the data active = inhibition above about 40%
# Full FLuc ctr: full-length luciferase signal inhibition, confirmation, counter-screen for Mdm2/MdmX interaction inhibitor project, cell-based, single concentration, SaOS-2. SaOS-2 full-length luciferase counterscreen, luminescence. inhibition, % at 8 µM. hit rate 77% among 6,200. shares compounds with Mdm2 MdmX PPI. AID 504607, 2011;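 active = mean inhibition at 8 µM reaching about 37%, which flags the compound as non-specific, limit read from the data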;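 note: p53-null SaOS-2 cells with luciferase driven by a doxycycline-inducible promoter; compound on cells about two nights before reading with doxycycline added after day one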
# Numbers without * were called inactive; ? = inconclusive; · = no result given. An excerpt weighted towards active compounds, which were near 4.9% of everything screened.
SMILES,PP1 inh,Mdm2 MdmX PPI,Beta cell apopt,PP5 inh,CSC inhib,Calb FLC,Mdm2 MdmX conf,Full FLuc ctr
CC(=O)Nc1ccc(NC(=O)c2nc(S(=O)(=O)Cc3ccccc3)ncc2Cl)cc1,-1,46,-24,-1,1,-12,·,·
CCN(CC)CC(=O)Nc1ccc(-c2nc3cc(NC(=O)CN(CC)CC)ccc3o2)cc1,-4,55*,6,-1,8,-2,41*,74*
CC(C)(C)NC(=O)CSc1nc2ccc(Nc3nc(N4CCOCC4)nc(N4CCOCC4)n3)cc2s1,-1,30,8,4,9,12,·,·
O=C(NC1CCCCC1)c1nn2c(C(F)(F)F)cc(-c3ccco3)nc2c1Br,3,7,4,0,7,-1,·,·
Cc1nc(Cl)c(C(=O)NC(=O)Nc2cccc(C(F)(F)F)c2)c(C)c1[N+](=O)[O-],6,57*,38,5,·,0,17,·
COc1cccc(/C=N/NC(=O)c2ccc3nc[nH]c3c2)c1O,2,9,3,1,30,-3,·,·
Cc1ccc(C(=O)n2c(-c3ccccc3)cnc2SCC(=O)Nc2ccc(C)cc2C)cc1,0,-9,0,1,3,-1,·,·
CCN1C(=O)Nc2cccc3cccc1c23,-1,84*,-10,2,4,2,62*,57*
N#CC(c1ccc(Cl)cc1)c1ccc2c(C(F)(F)F)cc(C(F)(F)F)nc2n1 (stereo not drawn),-1,99*,124*,0,-13,4,95*,24
COc1ccc(NS(=O)(=O)c2cc(NC(=O)c3sccc3C)ccc2N2CCOCC2)cc1,1,57*,7,4,40,-5,64*,64*
COc1cc(OC)c2c(-c3cccc(-c4ccc(C#N)cc4)c3)cc(=O)oc2c1,·,43,·,·,·,·,·,·
CCOc1ccc2c(c1)C(=NNC(=O)c1ccncc1)c1cc(OCC)ccc1-2,-2,66*,65,2,52,3,52*,55*
CCCC(=O)N(Cc1cc(=O)[nH]c2ccccc12)c1cccc(C)c1,3,-5,4,0,-17,1,·,·
Cc1ccc(C(=O)CCC(=O)OCC(=O)N(C)c2c(N)n(Cc3ccccc3)c(=O)[nH]c2=O)cc1,-10,2,-1,0,-5,·,·,·
CC(=O)c1c(C)[nH]c(C(=O)OCC(=O)Nc2cc(C(F)(F)F)ccc2N2CCOCC2)c1C,4,51*,7,1,-5,-11,32,·
COc1ccc(S(=O)(=O)N2CCN(C(=O)c3cc4c(s3)CCC4)CC2)cc1,·,21,-15,·,-3,·,·,·
CN1/C(=C\C(=O)Nc2ccc(F)cc2)C(C)(C)c2ccccc21,4,20,15,4,33,15,·,·
CCN(CC)S(=O)(=O)c1ccc(N2CCOCC2)c(NC(=O)c2[nH]c(C)c(C(C)=O)c2C)c1,·,83*,0,·,-14,·,41*,68*
CC1=CC(C)(C)N(C(=O)CSc2nnc(C)s2)c2ccc(C)cc21,-1,-10,-12,-1,-8,15,·,·
COC(=O)c1ccc(C(NC(=O)OCc2ccccc2)/C(F)=C/[C@@H](C)C(=O)NCc2ccc(OC)c(OC)c2)cc1 (stereo partly drawn),2,89*,4,5,0,·,5,·
O=C(COC(=O)c1ccccc1[N+](=O)[O-])c1ccc2c(c1)OCO2,-5,53*,-9,1,-12,-2,83*,148*
COc1cc(OC)c(C(=O)O/N=C(\N)c2cccc(C)c2)cc1OC,-1,79*,-2,3,-2,3,47*,100*
COCCNC(=O)[C@@H]1CCCN1C(=O)C1CCN(S(=O)(=O)c2ccc(C)cc2)CC1,-3,9,-2,2,2,·,·,·
O=C(OCc1ccccc1)c1cnc(Cl)c(Cl)c1,8,14,0,-2,-2,1,·,·
COc1ccc(CNC(=O)c2cc(-c3cccs3)on2)cc1,5,-36,·,1,·,6,·,·
SMILES,PP1 inh,Mdm2 MdmX PPI,Beta cell apopt,PP5 inh,CSC inhib,Calb FLC,Mdm2 MdmX conf,Full FLuc ctr
Cc1cccc(OCCCC(=O)NNC(=O)c2ccccn2)c1,4,64*,6,2,·,·,52*,41*
CC(=O)c1cc2ccc(O)cc2oc1=O,1,-4,-1,-2,14,1,·,·
CC(/C=N/NC(=O)c1cccc([N+](=O)[O-])c1)=C\c1ccccc1,-4,74*,0,6,·,-4,-30,·
C=CCn1c(SCc2c(C)noc2C)nc2sc(C)c(C)c2c1=O,-2,56*,14,3,59,-20,60*,49*
O=C(Cc1ccc2c(c1)OCCO2)N1CCN(c2ccccc2)CC1,-1,-5,-2,1,-11,-7,·,·
N#Cc1c(N)nc(-c2ccccc2)nc1-c1ccccc1,7,56*,-1,3,-12,5,3,·
NC(=S)N/N=C\c1c(OCc2ccccc2Cl)ccc2ccccc12,-10,53*,37,2,28,34,5,·
C=C(C)C1Cc2c(C)nn(-c3nc(C)cc(C)n3)c2C1 (stereo not drawn),-3,55*,23,2,-20,1,9,·
O=C(N/N=C/c1cc(Cl)ccc1O)c1ccccc1Br,0,54*,110*,-1,21,44,58*,44*
CCOC(=O)N1CCN(S(=O)(=O)c2ccc(C(=O)Nc3nc4c(s3)CC(C)CC4)cc2)CC1 (stereo not drawn),-1,78*,38,0,-8,3,21,·
CC(=O)N1CCN(C(=O)c2cccc(S(=O)(=O)N3CCOCC3)c2)CC1,·,-2,·,·,·,·,·,·
